For 30 molecules, outcome and AC50 results are on record in PubChem BioAssay (EPA / NIEHS).

SMILES strings stand for the structures. Inconclusive results are not listed. Calls of active or inactive are those of the source. How the source made its calls: active means hit-call score of the fitted dose curve at least 0.9, where 1 is the maximum; inconclusive means response in the unintended direction; inactive means score below 0.9.

Sequence of Estrogen receptor beta (Homo sapiens) (Q92731 whole entry, looked up, the tested form may be a part): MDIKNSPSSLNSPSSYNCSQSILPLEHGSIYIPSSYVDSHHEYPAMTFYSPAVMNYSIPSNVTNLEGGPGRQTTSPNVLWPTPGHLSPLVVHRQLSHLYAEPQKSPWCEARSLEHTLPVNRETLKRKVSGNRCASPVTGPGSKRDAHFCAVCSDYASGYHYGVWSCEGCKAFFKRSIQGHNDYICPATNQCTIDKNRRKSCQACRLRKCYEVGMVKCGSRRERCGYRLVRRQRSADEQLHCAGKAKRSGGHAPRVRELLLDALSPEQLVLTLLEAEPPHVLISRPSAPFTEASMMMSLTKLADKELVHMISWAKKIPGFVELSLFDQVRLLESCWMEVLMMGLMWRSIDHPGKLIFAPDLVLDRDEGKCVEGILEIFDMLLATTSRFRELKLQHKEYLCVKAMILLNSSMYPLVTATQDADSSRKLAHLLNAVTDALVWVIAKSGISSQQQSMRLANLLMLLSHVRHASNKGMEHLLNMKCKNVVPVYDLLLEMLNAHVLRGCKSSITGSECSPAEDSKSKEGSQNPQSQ
Sequence of GAL4 Transcription Factor (Internal Marker), GAL4 (gene 855828) (P04386 whole entry, looked up, the tested form may be a part): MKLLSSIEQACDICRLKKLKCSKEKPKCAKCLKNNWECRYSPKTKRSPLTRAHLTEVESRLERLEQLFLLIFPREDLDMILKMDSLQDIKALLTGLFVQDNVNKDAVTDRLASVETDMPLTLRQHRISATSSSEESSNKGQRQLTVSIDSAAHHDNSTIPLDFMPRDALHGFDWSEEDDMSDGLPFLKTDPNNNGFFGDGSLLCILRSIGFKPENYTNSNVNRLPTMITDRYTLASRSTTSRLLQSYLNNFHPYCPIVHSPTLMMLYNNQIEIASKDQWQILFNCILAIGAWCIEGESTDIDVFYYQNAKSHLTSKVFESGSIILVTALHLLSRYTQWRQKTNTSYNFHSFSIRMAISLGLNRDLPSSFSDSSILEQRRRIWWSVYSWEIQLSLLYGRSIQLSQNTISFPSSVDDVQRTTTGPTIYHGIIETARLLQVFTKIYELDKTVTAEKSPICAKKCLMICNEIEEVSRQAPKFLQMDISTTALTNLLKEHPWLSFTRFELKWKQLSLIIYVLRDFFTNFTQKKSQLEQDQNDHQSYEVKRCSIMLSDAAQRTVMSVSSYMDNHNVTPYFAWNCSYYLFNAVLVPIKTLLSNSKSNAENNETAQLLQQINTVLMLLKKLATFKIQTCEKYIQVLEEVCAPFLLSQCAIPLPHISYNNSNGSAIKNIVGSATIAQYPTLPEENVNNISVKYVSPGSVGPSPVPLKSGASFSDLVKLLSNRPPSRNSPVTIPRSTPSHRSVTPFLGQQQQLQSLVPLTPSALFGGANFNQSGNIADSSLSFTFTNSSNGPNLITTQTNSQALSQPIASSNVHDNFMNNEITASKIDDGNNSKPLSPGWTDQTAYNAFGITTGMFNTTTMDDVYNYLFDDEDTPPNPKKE

System in one assay: not listed separately
The experiment in a line: STM_H9_NormalizedViability: Cytotoxicity Assessment at 120 hours in the Stemina devTOX quickPredict H9 human embryonic stem cell (hESC)-based Assay (AID 2283784). The gist of the method: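 Undifferentiated H9 hESCs kept pluripotent were exposed to compound, with media and chemical replaced every 24h. CellTiter-Fluor protease-substrate fluorescence was background-corrected and normalized per plate to the 0.1% DMSO vehicle; signal loss indicates reduced viability.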
Turning to `C=CCC1=C(C)[C@@H](OC(=O)[C@@H]2[C@@H](C=C(C)C)C2(C)C)CC1=O`, the outcome was inactive.

`COc1nc(NC(C)C)nc(NC(C)C)n1`: the outcome was inactive.

For the molecule `C=CC1(C)OC(=O)N(c2cc(Cl)cc(Cl)c2)C1=O` (configuration not stated), the outcome was inactive.

For orientation: AC50 means the concentration giving half of the maximal activity seen. Consider `CCCC1COC(Cn2cncn2)(c2ccc(Cl)cc2Cl)O1` (configuration not stated), for which the concentration at half-maximal activity (AC50) was 71.2 µM (active).

Consider `C#CCOS(=O)OC1CCCCC1Oc1ccc(C(C)(C)C)cc1` (configuration not stated), for which the concentration at half-maximal activity (AC50) is 3.86 µM (active).

Regarding `N#Cc1nn(-c2c(Cl)cc(C(F)(F)F)cc2Cl)c(N)c1S(=O)C(F)(F)F` (configuration not stated), the AC50 is 66.1 µM (active).

Turning to `CCCCC(CC)COC(=O)c1ccccc1C(=O)OCC(CC)CCCC` (configuration not stated), the outcome was inactive.

Consider `COC(=O)c1ccccc1C(=O)OC`, for which the result was inactive.

In the case of `CCCCNC(=O)n1c(NC(=O)OC)nc2ccccc21`, the AC50 is 7.21 µM (active).

A further assay has as its system turtle Androgen Receptor (AR), gene 101947425. The experiment in a line: ATG_trAR_XSP1: Attagene TRANS-FACTORIAL Multi-Species (XSP1) HepG2 Assay for turtle Androgen Receptor (AR) (AID 2283786). The gist of the method:
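HepG2 cells transiently transfected with a turtle AR–GAL4 chimera and GAL4-UAS reporter, co-treated with 3 nM 6-alpha-fluorotestosterone for partial stimulation. Reporter mRNA is quantified at 24 h by RT-PCR and capillary electrophoresis, gain-of-signal versus DMSO.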
Turning to `CC(C)(C)c1ccc(CSc2cnn(C(C)(C)C)c(=O)c2Cl)cc1`, the call was inactive.

Take `CC(C)Oc1cc(-n2nc(C(C)(C)C)oc2=O)c(Cl)cc1Cl`: the call was inactive.

Regarding `COP(=S)(OC)Oc1nc(Cl)c(Cl)cc1Cl`, the AC50 was 25.3 µM (active).

Take `CCCN(CCC)c1c([N+](=O)[O-])cc(S(N)(=O)=O)cc1[N+](=O)[O-]`: the molecule was classed as inactive.

Turning to `C#CCOS(=O)OC1CCCCC1Oc1ccc(C(C)(C)C)cc1` (configuration not stated), the AC50 is 1.6 µM (active).

The target in the next assay is AR (gene 367) (UniProt P10275). The experiment in a line: ACEA_AR_antagonist_80hr: ACEA Biosciences xCELLigence Real-Time Cell Analysis on Androgen Receptor Antagonism for Proliferation (AID 2283787).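 Further: 22Rv1 human prostate cancer cells with growth followed by electrical impedance; hits lower the impedance growth signal relative to DMSO.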 The gist of the method: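 Growth-kinetic antagonist readout in 22Rv1 cells, taken 80 h after continuous compound exposure. Activity fitted as signal loss relative to DMSO negative control.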
Sequence of AR (gene 367) (P10275 whole entry, looked up): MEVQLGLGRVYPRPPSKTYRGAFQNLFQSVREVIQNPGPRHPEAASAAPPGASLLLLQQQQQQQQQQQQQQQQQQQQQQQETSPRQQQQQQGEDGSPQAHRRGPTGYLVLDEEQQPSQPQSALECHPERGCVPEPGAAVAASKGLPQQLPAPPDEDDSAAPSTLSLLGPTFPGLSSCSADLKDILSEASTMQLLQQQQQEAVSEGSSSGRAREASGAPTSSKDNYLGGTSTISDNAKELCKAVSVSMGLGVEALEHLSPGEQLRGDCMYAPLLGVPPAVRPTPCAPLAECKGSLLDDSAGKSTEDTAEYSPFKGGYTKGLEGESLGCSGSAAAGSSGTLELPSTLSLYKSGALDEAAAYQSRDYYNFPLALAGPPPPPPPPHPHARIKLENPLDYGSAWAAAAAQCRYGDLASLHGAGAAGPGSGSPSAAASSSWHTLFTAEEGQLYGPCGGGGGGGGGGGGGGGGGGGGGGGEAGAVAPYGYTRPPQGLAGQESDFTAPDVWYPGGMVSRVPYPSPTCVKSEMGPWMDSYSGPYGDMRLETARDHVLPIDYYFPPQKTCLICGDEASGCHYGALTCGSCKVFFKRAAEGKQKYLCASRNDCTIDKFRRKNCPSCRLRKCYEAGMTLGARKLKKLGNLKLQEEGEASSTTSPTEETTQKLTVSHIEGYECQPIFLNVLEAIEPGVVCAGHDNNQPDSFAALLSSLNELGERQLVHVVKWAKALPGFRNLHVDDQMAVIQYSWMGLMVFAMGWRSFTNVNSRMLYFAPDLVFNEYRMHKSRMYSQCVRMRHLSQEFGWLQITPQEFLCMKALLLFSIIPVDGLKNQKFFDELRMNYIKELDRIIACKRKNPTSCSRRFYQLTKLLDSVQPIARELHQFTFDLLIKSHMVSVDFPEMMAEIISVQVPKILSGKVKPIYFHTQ
Regarding `CS/C(C)=N/OC(=O)N(C)SN(C)C(=O)O/N=C(\C)SC`, the AC50 is 76.7 µM (active).

As for `CC1=C(C(=O)Nc2ccccc2)SCCO1`, the molecule was classed as inactive.

Turning to `CCOC(=O)CC(SP(=S)(OC)OC)C(=O)OCC` (configuration not stated), the concentration at half-maximal activity (AC50) is 88.6 µM (active).

Consider `CN(C)C(=S)SSC(=S)N(C)C`, for which the concentration at half-maximal activity (AC50) is 20.6 µM (active).

In the case of `Cc1ccc(-c2c(Cl)nc(C#N)n2S(=O)(=O)N(C)C)cc1`, the AC50 is 14.1 µM (active).

`CO/C=C(/C(=O)OC)c1ccccc1Oc1cc(Oc2ccccc2C#N)ncn1`: the half-maximal activity concentration (AC50) is 61.2 µM (active).

As for `CCON=C(CC)C1=C(O)CC(c2c(C)cc(C)cc2C)CC1=O` (configuration not stated), the outcome was inactive.

Regarding `O=C(Nc1ccccc1)Nc1ccnc(Cl)c1`, the half-maximal activity concentration (AC50) is 33.4 µM (active).

Regarding `CCCC1COC(Cn2cncn2)(c2ccc(Cl)cc2Cl)O1` (configuration not stated), the concentration at half-maximal activity (AC50) is 76.1 µM (active).

With `N#Cc1cc(Br)c(O)c(Br)c1`, the AC50 was 53.5 µM (active).

With `N#Cc1nn(-c2c(Cl)cc(C(F)(F)F)cc2Cl)c(N)c1S(=O)C(F)(F)F` (configuration not stated), the AC50 was 58 µM (active).

On to `Cc1cc(Cl)ccc1OCC(=O)O`, for which the molecule was called inactive.

Consider `CCCCNC(=O)n1c(NC(=O)OC)nc2ccccc21`, for which the AC50 is 71.7 µM (active).

Another assay concerns the target Estrogen receptor beta (Homo sapiens) (UniProt Q92731). Kind of assay: ATG_hERb_XSP1: Attagene TRANS-FACTORIAL Multi-Species (XSP1) HepG2 Assay for human Estrogen Receptor (ESR2) (AID 2283788). The gist of the method: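 Measured endpoint is transcriptional gain of signal from a GAL4-UAS reporter controlled by chimeric ERβ in HepG2 liver cells. Exposure lasts 24 h alongside 3 nM 6-alpha-fluorotestosterone, with DMSO as negative control.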
Take `COC(=O)N(OC)c1ccccc1COc1ccn(-c2ccc(Cl)cc2)n1`: the molecule was called inactive.

As for `CC(C)(C)c1ccc(CSc2cnn(C(C)(C)C)c(=O)c2Cl)cc1`, the result was inactive.

With `CC(C)Oc1cc(-n2nc(C(C)(C)C)oc2=O)c(Cl)cc1Cl`, the concentration at half-maximal activity (AC50) was 100 µM (active).

Take `CO/C=C(/C(=O)OC)c1ccccc1Oc1cc(Oc2ccccc2C#N)ncn1`: the outcome was inactive.

Regarding `COc1ccc(C(c2ccc(OC)cc2)C(Cl)(Cl)Cl)cc1`, the call was inactive.

As to `OC(c1ccc(Cl)cc1)(c1cncnc1)c1ccccc1Cl` (configuration not stated), the concentration at half-maximal activity (AC50) was 1.98 µM (active).

Consider `COP(=S)(OC)Oc1nc(Cl)c(Cl)cc1Cl`, for which the half-maximal activity concentration (AC50) is 27.1 µM (active).

For the molecule `CCCN(CCC)c1c([N+](=O)[O-])cc(S(N)(=O)=O)cc1[N+](=O)[O-]`, the concentration at half-maximal activity (AC50) was 14.8 µM (active).

As for `C=CC1(C)OC(=O)N(c2cc(Cl)cc(Cl)c2)C1=O` (configuration not stated), the result was inactive.

Turning to `C#CCOS(=O)OC1CCCCC1Oc1ccc(C(C)(C)C)cc1` (configuration not stated), the half-maximal activity concentration (AC50) is 24.2 µM (active).

The next assay has as its target GAL4 Transcription Factor (Internal Marker), GAL4 (gene 855828) (UniProt P04386). Kind of assay: ATG_GAL4_XSP1: Attagene TRANS-FACTORIAL Multi-Species (XSP1) HepG2 Assay for GAL4 Transcription Factor (Internal Marker) (AID 2283789). The gist of the method:
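HepG2 cells transiently transfected with multiplexed GAL4-UAS reporter units were exposed for 24 h with 3 nM 6-alpha-fluorotestosterone present. Reporter mRNA was quantified by RT-PCR, FAM labelling, HpaI digestion and capillary electrophoresis; background-control readout, gain-of-signal versus DMSO.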
On to `CCCCOC(=O)c1ccccc1C(=O)OCCCC`, for which the call was inactive.

For the molecule `COC(=O)N(OC)c1ccccc1COc1ccn(-c2ccc(Cl)cc2)n1`, the outcome was inactive.

For the molecule `CC(C)Oc1cc(-n2nc(C(C)(C)C)oc2=O)c(Cl)cc1Cl`, the molecule was classed as inactive.

`CO/C=C(/C(=O)OC)c1ccccc1Oc1cc(Oc2ccccc2C#N)ncn1`: the outcome was inactive.

As for `COc1ccc(C(c2ccc(OC)cc2)C(Cl)(Cl)Cl)cc1`, the result was inactive.

In the case of `CCCN(CCC)c1c([N+](=O)[O-])cc(S(N)(=O)=O)cc1[N+](=O)[O-]`, the concentration at half-maximal activity (AC50) was 49.1 µM (active).

In the case of `C=CC1(C)OC(=O)N(c2cc(Cl)cc(Cl)c2)C1=O` (configuration not stated), the molecule was classed as inactive.

System in a further assay: not listed separately
The experiment in a line: ATG_M_06_XSP1: Attagene TRANS-FACTORIAL Multi-Species (XSP1) HepG2 Assay for M06 Transcription Factor (Internal Marker) (AID 2283790). Summed up:
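Transfected HepG2 multi-reporter system treated 24 h in the presence of 3 nM 6-alpha-fluorotestosterone. The M06 internal marker transcript was quantified by RT-PCR with capillary electrophoresis as a background control, and gain of signal was scored versus DMSO.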
Turning to `COC(=O)N(OC)c1ccccc1COc1ccn(-c2ccc(Cl)cc2)n1`, the molecule was classed as inactive.

Take `CC(C)(C)c1ccc(CSc2cnn(C(C)(C)C)c(=O)c2Cl)cc1`: the molecule was called inactive.

On to `CON(C)C(=O)Nc1ccc(Cl)c(Cl)c1`, for which the result was inactive.

For the molecule `CC(C)Oc1cc(-n2nc(C(C)(C)C)oc2=O)c(Cl)cc1Cl`, the molecule was classed as inactive.

With `CO/C=C(/C(=O)OC)c1ccccc1Oc1cc(Oc2ccccc2C#N)ncn1`, the molecule was called inactive.

For `COc1ccc(C(c2ccc(OC)cc2)C(Cl)(Cl)Cl)cc1`, the molecule was classed as inactive.

`COP(=S)(OC)Oc1nc(Cl)c(Cl)cc1Cl`: the molecule was classed as inactive.

Regarding `CCCN(CCC)c1c([N+](=O)[O-])cc(S(N)(=O)=O)cc1[N+](=O)[O-]`, the call was inactive.

Take `CCOP(=S)(OCC)SCn1c(=O)oc2cc(Cl)ccc21`: the result was inactive.

Take `C=CC1(C)OC(=O)N(c2cc(Cl)cc(Cl)c2)C1=O` (configuration not stated): the molecule was classed as inactive.

Consider `C#CCOS(=O)OC1CCCCC1Oc1ccc(C(C)(C)C)cc1` (configuration not stated), for which the outcome was inactive.

Regarding `CCCCC(CC)COC(=O)c1ccccc1C(=O)OCC(CC)CCCC` (configuration not stated), the molecule was called inactive.

On to `CCCCNC(=O)OCC#CI`, for which the outcome was inactive.
